Laboratory results taken from PubChem BioAssay AID720579 (National Center for Advancing Translational Sciences (NCATS), 2013).
Where “and” joins values, the source holds several entries; their conditions need not be identical. Equal values may be shown once. Hit rate of the full screen: of about 310,000 compounds, about 1,900 (0.61%) were called active. Roughly 8% stayed inconclusive and do not appear here. Calls come from the whole dose curve; tested in A549 cells. For the sample, actives were picked, then their nearest neighbours and some compounds at random. Some structures have more than one record in an assay (separate samples or runs), and their calls can disagree.

assay: qHTS for Stage-Specific Inhibitors of Vaccinia Orthopoxvirus: mCherry Reporter Primary qHTS; details: Vaccinia virus mCherry reporter infection, fluorescence; series mostly up to 36.5 µM; activity change, negative = inhibition: at the top concentration; note: nearly all actives have a fitted effect of over 35% in size
% is set by controls: 0 for no effect and ±100 for the full control effect; potency is the fitted concentration of half-maximal effect.

Row | Structure (SMILES) | activity change, negative = inhibition | outcome | Potency
1 | Cc1cc(C)nc(N/N=C/c2c(C)oc3ccccc23)n1 | -27.7% (inactive) |  | 
2 | O=C(N/N=C/c1ccccc1O)/C(=C/c1ccccc1)CCO |  |  | 7.08 µM (active)
3 | C=CC[C@@H](Cc1ccc(F)cc1)C(=O)OC[C@H]1CCCN1C(=O)[C@H](CC=C)CC(=O)N(CCO)Cc1ccccc1 |  | inactive | 
4 | Cc1ccnc(NC(=O)C2CCN(S(=O)(=O)c3c(C)c(C)cc(C)c3C)CC2)c1 |  |  | 11.2 µM (active)
5 | CN(N=O)c1ccc(C=C2c3ccccc3-c3ccccc32)cc1 | -18.4% (inactive) |  | 
6 | Cc1sc(NC(=O)C2=COCCO2)c(C#N)c1C | -10.3% (inactive) |  | 
7 | CCOC(=O)c1ccn(S(=O)(=O)c2ccc(C)cc2)c1-c1ccccc1 | 6.9% (inactive) |  | 
8 | c1cncc(CNCCc2c[nH]c3ccccc23)c1 | -26.3% (inactive) |  | 
9 | c1ccc2c(c1)[I+]c1ccccc1-2 |  |  | inactive and 12.6 µM (active)
10 | COc1c(C)c2c(c(O)c1C/C=C(\C)CCC(=O)O)C(=O)OC2 |  |  | 5.62 µM (active) and 4.47 µM (active)
11 | CC(=O)Nc1ccc(C=Cc2ccc([N+](=O)[O-])cc2)cc1 | -1.71% (inactive) |  | 
12 | COc1ccc(NS(=O)(=O)c2ccc(N3CCOCC3)c(NC(=O)c3ccccc3Br)c2)cc1 | -12.5% (inactive) |  | 
13 | Cc1cccc(-n2c(C)cc(/C=N/NC(N)=S)c2C)c1 | -5.12% (inactive) |  | 
14 | COc1ccc2c(c1)Cc1sc(NC(=O)c3ccccc3Br)nc1-2 |  |  | 11.2 µM (active)
15 | CCOC(=O)c1cc2cc(OC)ccc2n1C1CCN(C)CC1 | -10.5% (inactive) |  | 
16 | Cc1nc2c(OCc3ccc(Cl)cc3)cccn2c1N(C)Cc1cccs1 | 13.2% (inactive) |  | 
17 | COc1ccc(Cc2nnc(N/N=C/c3ccccc3O)[nH]c2=O)cc1OC |  |  | 1.26 µM (active)
18 | Cc1ccc(CNC(=O)CSC2=Nc3ccccc3C3=NC(C)C(=O)N23)cc1 (stereo unspecified) | -17.4% (inactive) |  | 
19 | Fc1ccc(-c2nnc(CSc3nnc(-c4ccc5c(c4)OCO5)o3)o2)cc1 |  |  | 28.2 µM (active)
20 | CCCCN(C=O)c1c(CC)nc2c(OCCC3CCCCC3)cccn12 | -14.4% (inactive) |  | 
21 | COc1ccc(CS(=O)/C(Cl)=C(/Cl)C(=O)Nc2ccc(OC)nc2)cc1 (stereo unspecified) |  |  | 3.98 µM (active)
22 | Cc1ccc(C)c(S(=O)(=O)n2nc(C)c(S(=O)(=O)N3CCC(C)CC3)c2C)c1 |  | inactive | 

Row | Structure (SMILES) | activity change, negative = inhibition | outcome | Potency
23 | Oc1ccc(/C=N/Nc2ccc(C(F)(F)F)cn2)cc1O |  |  | 10 µM (active)
24 | COc1ccc(NS(=O)(=O)c2ccc3oc(SCC(N)=O)nc3c2)cc1 |  |  | 3.55 µM (active)
25 | CC(=O)N1Cc2cc(C(=O)NCc3cccc(F)c3)nc(-c3cccc(C4=CCCCC4)c3)c2[C@H]1CCO | 19.3% (inactive) |  | 
26 | COC(=O)c1ccccc1N=NNc1ccc([N+](=O)[O-])cc1 | -7.96% (inactive) |  | 
27 | CN(Cc1ccccc1)c1ccc(/C=C/c2ccnc3ccccc23)cc1 | -25.7% (inactive) |  | 
28 | COc1ccccc1Cc1c(-c2ccc(Cl)cc2)nc2c3ccccc3ccn12 |  | inactive | 
29 | CC=CCn1c(SCCCc2ccccc2)nc2c1c(=O)[nH]c(=O)n2C | 3.79% (inactive) |  | 
30 | CC(C)=CCc1c(O)c(CC=C(C)C)c2occ(-c3ccc(O)cc3)c(=O)c2c1O | -20.4% (inactive) |  | 
31 | C=CC[C@@H](CC(=O)N[C@@H](CO)Cc1ccccc1)C(=O)N[C@H](COC(=O)[C@H](CC=C)CC(=O)OC(C)(C)C)Cc1ccccc1 | -14.1% (inactive) |  | 
32 | CCCNC(=O)C1(C)CCCN(C(=O)c2oc3ccccc3c2C)C1 (stereo unspecified) | 3.6% (inactive) |  | 
33 | CC(=O)Nc1cccc(-c2cc(NC(C)=O)c3ncc(-c4ccccc4)n3c2)c1 |  | inactive | 
34 | Cc1ccc(Nc2nc(CSc3nnc(-c4ccncc4)n3-c3ccccc3C)cs2)cc1 |  |  | 10 µM (active)
35 | COc1cc(Cl)c(C)cc1Nc1nnc(-n2nc(C)cc2C)c2ccccc12 | -2.28% (inactive) |  | 
36 | CC1(C(=O)Nc2cccc3c2CCCC3)CCN1C(=O)CCc1ccc(Cl)cc1Cl (stereo unspecified) |  | inactive | 
37 | COC(=O)c1ccc2nc(-c3ccccc3)c(Cc3ccc(OC)cc3C)n2c1 | -4.32% (inactive) |  | 
38 | CC1C(C)N(C(=O)CCl)c2ccccc2N1C(=O)CCl (stereo unspecified) |  |  | 8.91 µM (active)
39 | CN(C)CCNC(=O)c1ccc(-c2cn3c(-c4ccc(Oc5ccccc5)cc4)cnc3cn2)cc1 | -5.42% (inactive) |  | 
40 | Cc1cc(C(=O)CCC(=O)NNC(=O)c2ccccc2O)c(C)s1 | -14.3% (inactive) |  | 
41 | O=[N+]([O-])c1ccc(/C=C/c2ccc3cccnc3c2)cc1 | 36.9% (inactive) |  | 
42 | Cc1ccccc1-n1c(SCC(=O)NCc2cccs2)nnc1-c1ccncc1 | -3.57% (inactive) |  | 
43 | CC(C)Nc1ncnc2c1ncn2[C@H]1CN(Cc2ccncc2)C[C@@H](CO)O1 | 37.1% (inactive) |  | 
44 | COCC1CCCCN1C(=O)c1cc(COc2ccc(C)c(C)c2)on1 (stereo unspecified) | -3.71% (inactive) |  | 

Row | Structure (SMILES) | activity change, negative = inhibition | outcome | Potency
45 | C/C(=N\NC(=O)Cc1ccc(F)cc1)c1ccc(F)cc1 |  | inactive | 
46 | COc1cc(C(=O)N[C@@H](C)C(=O)NCc2ccco2)cc(OC)c1OC |  | inactive | 
47 | O=C(CCCCCNC(=O)c1ccccc1)N/N=C/c1ccccc1 | -8.18% (inactive) |  | 
48 | CC(C)C1N=C2c3ccccc3N=C(SCC(=O)c3ccc(O)c(O)c3)N2C1=O (stereo unspecified) |  |  | 11.2 µM (active)
49 | CC(=O)c1ccc(-c2cnc3c(NC=O)cc(-c4cccc(NS(C)(=O)=O)c4)cn23)cc1 |  |  | 11.2 µM (active)
50 | CSc1nc(Nc2ccc(F)cc2)cc(-c2ccccc2)n1 | -19% (inactive) |  | 
51 | Nc1ccc(/C=C/c2ccnc3ccccc23)c([N+](=O)[O-])c1 | 24.2% (inactive) |  | 
52 | N#Cc1ccc(C(C(=O)NCc2ccccc2)n2c(=O)c(-c3ccco3)nc3ccccc32)cc1 (stereo unspecified) | 3.83% (inactive) |  | 
53 | CCCCCCCCN1C(=O)[C@H](CC(=O)NCC23CC4CC(CC(C4)C2)C3)C[C@@]2(C(=O)OC)CCCCC=C12 | 8.61% (inactive) |  | 
54 | Cc1ccc(S(=O)(=O)N(CCc2ccccc2)c2ccc3c(c2)C2CC3CCN2C(=O)OCc2ccccc2)cc1 (stereo unspecified) | -6.6% (inactive) |  | 
55 | Cc1ccc(C(O)c2ncc(-c3ccccc3F)[nH]2)cc1F (stereo unspecified) |  | inactive | 
56 | COc1ccc(-c2cc3nc(NCCOc4ccccc4)ccn3n2)cc1 | 18.9% (inactive) |  | 
57 | CCN(CC)C(=O)C(C)N1c2cccc3cccc(c23)S1(=O)=O (stereo unspecified) |  | inactive | 
58 | COc1ccc(C2OC(CCc3ccccc3)Cc3[nH]c(=S)[nH]c(=O)c32)cc1 (stereo unspecified) |  | inactive | 
59 | Cc1nc2ccccc2cc1C(=O)N/N=C/c1ccc([N+](=O)[O-])cc1 | -9.06% (inactive) |  | 
60 | S=C(c1ccccc1)N1CCCC1 | -10.8% (inactive) |  | 
61 | CCOc1ccc(/C=N\NC(=O)c2c(C)nc3cc(C)ccn23)cc1 | -22.5% (inactive) |  | 
62 | CCCCC(=O)N(C)c1c(CC)nc2c(OCc3ccc(S(C)(=O)=O)cc3)cccn12 |  | inactive | 
63 | CC(C)C[C@@H](COCc1ccc(Cl)cc1)N1CCN(C(=O)c2ccc(Cl)cc2Cl)CCC1=O |  | inactive | 
64 | O=C(NC(c1ccc(Cl)cc1)c1cnccn1)C1CCN(Cc2ccc(Cl)cc2)CC1 (stereo unspecified) | -18.8% (inactive) |  | 
65 | CN(C)c1ccc(C=Nc2ccc(/C=C/c3ccnc4ccccc34)cc2)cc1 | 25.4% (inactive) |  | 
66 | CN1CCc2nc(SC(C(=O)O)c3ccccc3)c(C#N)c(-c3cccs3)c2C1 (stereo unspecified) | -13.5% (inactive) |  | 
